Screening data deposited in PubChem by National Center for Advancing Translational Sciences (NCATS).
Nrf2 activator: qHTS of Nrf2 Activators | AREc32 ARE-luciferase reporter (MCF7-derived line), luminescence, 24 h | Potency, µM (highest dose often 46.1 µM), without a hit: top-dose activation, most hits filed as activators | 0.31% of 410,000 active | AID 624171, 2012; further: potency means the concentration at half of the fitted maximal effect; % of control where 0% means no effect; nearly all actives have a fitted effect of over 65% in size
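Luciferase luminescence (Steady-Glo, 30 min at room temperature) served as the read-out of ARE activation in AREc32 cells treated with compounds for 24 hr at 37 deg C.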
BRCA1 expr up: qHTS Assay to Identify Small Molecule Activators of BRCA1 Expression; MCF7-BRCA1-FFLuc reporter, luminescence, 48 h; response scale: scaled: vehicle 0%, 10 µM genistein 100%; Potency, µM (titrated, usually from 46.1 µM), inactives show at the top dose activation, hits mostly activators; 1.1% of 380,000 active; AID 624202, 2012; further: potency means the concentration at half of the fitted maximal effect; nearly all actives have a fitted effect of over 80% in size
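Using MCF7 cells harboring a BRCA1 firefly luciferase reporter, plated 2 h before compound pinning, the screen measured luminescence after 48 h incubation. Responses were normalized to DMSO and 10 microM genistein, then fitted for concentration-effect.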
Nrf2 inh: Nrf2 qHTS screen for inhibitors. A549 ARE-Fluc reporter, luciferase luminescence, 18-24 h. Potency, µM (titrated, usually from 46 µM), inactives show at the top dose activity change, negative = inhibition, usual class: inhibitors. 2.1% of 360,000 active; further: potency means the concentration at half of the fitted maximal effect; on the % scale 0 is the no-effect control and ±100 the full control effect; nearly all actives have a fitted effect of over 60% in size
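Reporter: ARE-Fluc in A549. Exposure: 18-24 h, 37 °C, 5% CO2, 5% FBS OPTI-MEM. Readouts: fluorescent cytotoxicity (CellTiter-Fluor), then luminescent Nrf2 signal after BugLite.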
IL-2 act: qHTS of IL-2 Activators. AID 652025, 2013. IL-2 activation reporter assay, cell-based qHTS; stimulated with anti-CD3/CD4/CD28 beads; in transgenic mouse T cells. activation, % (series mostly up to about 46 µM). 0.065% of 360,000 active; in the data active means activation above about 50%; inconclusive means mostly about 30% to 49%; further: 0% is about no effect
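Unstimulated transgenic mouse T cells, 750 per well, received compound and, after 60 minutes, anti-CD3/anti-CD4 bead plus anti-CD28 stimulation. EGFP and DsRed were quantified after 18 hours.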
A549 viability: Nrf2 qHTS screen for inhibitors: counterscreen for cytotoxicity; AID 504648, 2011; A549 ARE-Fluc cells, CellTiter-Fluor viability, 18-24 h; 0.16% of 390,000 active; Potency, µM (series often up to 46 µM), for the others: top-dose activity change, negative = cytotoxicity, most hits filed as inhibitors; further: potency means the concentration at half of the fitted maximal effect; on the % scale 0 is the no-effect control and ±100 the full control effect
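A549 ARE_Fluc cells in 5% FBS OPTI-MEM were exposed to compounds in concentration-response for 18-24 h at 37 deg C. Viability was read by CellTiter-Fluor fluorescence (Ex 405/Em 525) after 30 min, before the luciferase read.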
p53 reactivator: qHTS assay for re-activators of p53 using a Luc reporter; 0.063% of 320,000 active; Potency, µM (series often up to 92.2 µM), for the others: top-dose activity change, positive = activation, hits mostly activators; H1299 p53-A138V BP100-luciferase reporter, luminescence, 24 h; AID 504706, 2011; further: potency means the concentration at half of the fitted maximal effect; % of control where 0% means no effect; nearly all actives have a fitted effect of over 45% in size
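p53-null H1299 cells stably carrying temperature-sensitive p53-A138V and a BP100-luciferase reporter were pinned with compounds (4-point, 1:5 series) and held 24 hrs at 37 deg C. Luminescence was read 10 min after detection reagent.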
The depositor's hits bear a star; u = inconclusive; x = not tested or not shown; ! = not active in a repeat; [ ] = dose if it differs, or a comment. An excerpt weighted towards active compounds, which were near 3.2% of everything screened. Unless noted, the call rests on the fitted dose curve; in most records, active means well fitted curve in the direction sought with a large enough effect; inconclusive means small, poorly fitted or top-dose-only effect, or another doubt; inactive means no such curve, though single readings can be large; an effect the other way counts as inactive or inconclusive.

SMILES	Nrf2 activator	BRCA1 expr up	Nrf2 inh	IL-2 act	A549 viability	p53 reactivator
COc1ccc(-c2noc(-c3csc([C@@H]4C[C@H](O)[C@@H](CO)O4)n3)n2)cc1OC	3%	14µM*	x	0	x	x
COc1ccccc1-c1noc(-c2ccc(N(C)Cc3ccccc3)c([N+](=O)[O-])c2)n1	4%	-3%	-9%	x	-9%	x
CC(C)(C)c1ccc2c(c1)OC(C(=O)N/N=C\c1ccccn1)CO2 (centres undefined)	0%	-1%	16µM*	-4	-10%	2%
CN(c1ccc(F)cc1)S(=O)(=O)c1ccc(Cl)c(C(=O)Nc2ccncc2)c1	10%	-37%	18µM*	-7	-8%	-6%
CC(C)N(CC(=O)Nc1ccc(Cl)cc1C(F)(F)F)C(=O)CCl	u	-7%	13µM*	-3	u	-11%
COc1cccc2c1C(=O)c1c(O)c3c(c(O)c1C2=O)C[C@@](O)(C(=O)CO)C[C@@H]3O[C@H]1C[C@H](N)[C@H](OC2CCCCO2)[C@H](C)O1 (some centres undefined)	x	-52%	x	x	x	x
O=S(=O)(c1ccc(NC(=S)N2CCN(c3ccc(O)cc3)CC2)cc1)N1CCOCC1	1%	-18%	12µM*	2	-18%	-3%
O=C(Nc1ccc2c(c1)ncn2C1CCCCC1)c1ccco1	3%	13µM*	u	-1	10%	u
CCOC(=O)c1c(-c2ccc(C)o2)csc1NC(=O)CSc1nncs1	19%	-43%	21µM*	-1	2%	5%
Cc1ccc2c(c1)-c1onc(C(=O)N3CCN(c4cc(Cl)ccc4C)CC3)c1CO2	0%	-20%	9%	x	0%	x
O=S(=O)(NCCc1csc2nc(-c3ccc(Cl)cc3)nn12)c1cccs1	15%	x	x	x	-22%	x
CCn1ccc(C(=O)Nc2ccccc2Cl)n1	11%	3.2µM*	u	0	2%	4%
COc1ccc(-c2c([C@H]3[C@H]4C=CC[C@@H](C)[C@@H]4C(=O)N3Cc3ccccc3)ccc3ccccc23)cc1	7%	-26%	u	0	-12%	2%
O=[N+]([O-])c1cc(NS(=O)(=O)c2ccc(Cl)nc2)ccc1Cl	1%	-42%	16µM*	-4	u	4%
COc1ccc(C2=NN3C(C2)c2ccccc2OC3c2cccs2)cc1 (centres undefined)	24%	10µM*	u	-1	14%	14%
CN(c1ccccc1)P(=O)(N(C)c1ccccc1)N(C)c1ccccc1	0%	-42%	16µM*	0	u	-6%
COc1nc(-c2ccccc2)ccc1-c1noc(-c2ccccc2)n1	u	6.3µM*	u	0	-2%	u
CCC(C)c1ccc(NC(=O)c2cccnc2)cc1 (centres undefined)	7%	3.5µM*	u	-1	-2%	-4%
Cc1ccccc1Nc1nnc(SCc2cc([N+](=O)[O-])cc3c2OCOC3)s1	0%	-37%	26µM*	0	-1%	-5%
O=C(OCc1cc(=O)n2ccsc2n1)c1ccc(O)cc1O	0%	11µM*	17%	1	-5%	u
Cc1nc(CC(=O)Nc2nc(-c3ccccc3)cs2)cs1	3%	11µM*	8%	0	9%	u
COc1ccc(Cn2c(O)c(C=Nc3ccc(C)cc3)c3ccccc3c2=O)cc1	0%	3%	9.2µM*	1	u	-10%
COc1ccc(S(=O)(=O)NCc2cccn2Cc2cc(C)ccc2C)cc1OC	3%	-2%	x	x	-8%	x
O=C1N/C(=C\c2nc3ccccc3s2)c2ccccc21	x	x	x	x	x	20%
CCc1ccc(NC(=O)Cn2c(=O)n(CCC(C)C)c(=O)c3cccnc32)cc1	0%	-9%	12%	x	-1%	x
SMILES	Nrf2 activator	BRCA1 expr up	Nrf2 inh	IL-2 act	A549 viability	p53 reactivator
O=S(=O)(c1ccc2c(c1)OCCO2)N1CCN(CCc2ccccc2)CC1	x	13%	-22%	x	9%	x
O=C(Nc1c(O)c2ccccc2[nH]c1=O)c1ccco1	10µM*	-45%	6%	1	2%	-1%
CC1CCCCN1S(=O)(=O)c1cccc2cccnc12 (centres undefined)	0%	0%	11%	1	-6%	-8%
Cc1ccsc1C(=O)OCc1cc(=O)n2ccsc2n1	0%	u	u	-2	-5%	u
CCOC(=O)c1sc(NC(=O)c2ccncc2)c(C#N)c1C	2%	-91%	23µM*	-3	u	14%
Cc1cccc(C)c1NC(=O)CN(C)C(=O)c1cccc(S(=O)(=O)N2CCN(c3ccccc3)CC2)c1	0%	-31%	-26%	-4	4%	x
O=S(=O)(NCc1ccc2c(c1)OCO2)c1ccc2c(c1)oc1ccccc12	3%	-3%	21µM*	-1	-15%	3%
O=C(CCCc1ccccc1)NCCC1=CCCCC1	2%	3.2µM*	7%	0	3%	22%
COc1cccc(OCC(=O)Nc2ccncc2)c1	-1%	-32%	u	-3	1%	x
COc1ccc([C@H]2CC(=O)C=C(c3ccc(Cl)c(C(F)(F)F)c3)C2)cc1OC	0%	-44%	16µM*	0	u	-16%
Cc1cccc(OCC(=O)Nc2ccc(N3CCN(C(=O)c4ccco4)CC3)cc2)c1	0%	-57%	21µM*	0	-6%	-3%
O=C(Nc1ccc(N2CCOCC2)cc1)C1CCN(C(=O)OCc2ccccc2)CC1	0%	2.8µM*	2%	2	1%	4%
CCOC(=O)N1CCc2c(sc(NCc3cccs3)c2C(=O)Nc2cc(Cl)ccc2OC)C1	18%	x	x	x	-15%	x
O=C(CS(=O)c1ccc(C(F)(F)F)cc1[N+](=O)[O-])Oc1ccccc1 (centres undefined)	u	-84%	u	-1	-10%	-7%
Cc1cc2c3c(c1)C(C)(c1ccccc1)CC(C)(C)N3C(=O)C21C(C#N)=C(N)OC2=C1C(=O)CC(C)(C)C2 (centres undefined)	0%	-67%	-81%	0	-17%	-10%
COc1ccc(N(CC(=O)NCCc2cccc(C)c2)S(=O)(=O)c2c(C)noc2C)cc1	0%	-32%	u	0	0%	0%
CC(C)(C)Cc1nc(-c2ccccn2)no1	-1%	10µM*	u	-3	-1%	u
COc1ccccc1C1N=C(Nc2nc3ccccc3o2)NC2=C1C(=O)CC(C)(C)C2 (centres undefined)	x	-36%	3%	x	-3%	x
COCc1nnc(NC(=O)c2ccc(S(=O)(=O)N(C)Cc3ccccc3)cc2)o1	-1%	-45%	u	1	u	3%
